PubChem BioAssay (NCI)
Compounds without any hit were thinned out: in the full panel of roughly 83,000, 20% have a hit.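 Treatment: one concentration, 48 hours, 96-well format. Scoring: percent growth, with anything below 10 considered active.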 Values without a mark were called inactive. The source made the active and inactive calls.

These compounds were tested on A549/ATCC NSCLC (assay: NCI-60 one-dose screen, 48 h (100 = growth as untreated, 0 = no growth, -100 = all killed)). Settings: 10 µM unless noted.

Structure (SMILES)	growth
CC(C)=CCCC(C)c1ccc(C)c2c1OCN(CC1CCNCC1)C2 (stereo not drawn)	54.1%
COc1ccc(C2CC(c3ccc4c(c3)OCO4)=NN2C=O)cc1 (stereo not drawn)	95.8%
COc1cc(-c2nc3sc4c(c3c(=O)[nH]2)CCCCCC4)cc(OC)c1OC	25.8%
O=C(C(=O)N1CCOCC1)c1cn(CCCn2cc(C(=O)C(=O)N3CCOCC3)c3ccccc32)c2ccccc12	104%
COc1ccc(/C=C2/SC(=Nc3c(C)nn(-c4ccccc4)c3N)NC2=O)cc1	32.4%
C/C(=C\CCc1ccoc1)CC/C=C(\C)CCCN1CCOCC1	63.6%
CO[C@H]1/C=C/O[C@@]2(C)Oc3c(C)c(O)c4c(O)c(c(/C=N/N5C(C)CN(Cc6ccc(C#N)cc6)CC5C)c(O)c4c3C2=O)NC(=O)/C(C)=C\C=C\[C@H](C)[C@H](O)[C@@H](C)[C@@H](O)[C@@H](C)[C@H](OC(C)=O)[C@@H]1C (stereo partly drawn)	21.7%
CCOC(=O)CNC(=O)C1(NC(=O)CNC(=O)OCc2ccccc2)CCCC1	89.8%
COc1cnc2c(c1)C(=O)c1c-2n(CCCNC(C)C)c(=O)c2cc(F)ccc12	-68.6% (active)
Nc1ccc2c(c1Br)Cc1ccccc1-2	86%
O=C1OC2(c3ccccc31)c1ccccc1-c1ccccc12	72.4%
CCCCCCCCN(CCO)CCCCCCCC	99.7%
Nc1ccc2c(c1)C(=O)c1cc(Cl)c(Cl)cc1-2	90.7%
O=C(/C=C/c1cccc(Nc2ccnc3cc(Cl)ccc23)c1)c1ccc(Cl)cc1	79.4%
COc1ccc(NC(=O)c2ccccc2-c2ccccc2)c(C(N)=O)c1	46.5%
CC(=O)N1N=C(c2ccc(Cl)cc2)CC1c1c(C)nn(-c2ccccc2)c1N(C)Cc1ccccc1 (stereo not drawn)	53.5%
O=C(N/N=C/c1cccc(O)c1O)c1ccccc1	6.43% (active)
Clc1ccc(C2c3ccccc3-c3nccn32)c(Cl)c1 (stereo not drawn)	79.6%
OCc1n(Cc2ccc3ccccc3c2)cc[n+]1Cc1ccc2ccccc2c1	68.6%
CCOC(=O)c1cnc2c(C)cc(C)cc2c1NCCCN(C)C	1.69% (active)

Structure (SMILES)	growth
Cc1nn(-c2ccccc2)cc1/C=C1\SC(N2CCCCC2)=NC1=O	90.1%
OCCCc1n(Cc2ccc3ccccc3c2)c2ccccc2[n+]1Cc1ccc2ccccc2c1	68.4%
Cc1ccccc1NC(=O)NC(CC(N)=O)c1ccc2c(c1)nc(-c1cccc(Oc3ccc(C(C)(C)C)cc3)c1)n2CCCN1CCCCC1C (stereo not drawn)	54.9%
CC[C@@H](C)/C=C(C)/C=C/C(=O)c1c(O)c(-c2ccc(O)cc2)cn(OC2CC(=O)CCC(C)OC(=O)CC2O)c1=O (stereo partly drawn)	17.9%
COc1ccc2c(c1)c(CC(=O)[Se]C)c(C)n2C(=O)c1ccc(Cl)cc1	7.25% (active)
CC(=O)/C(=C/c1ccc(Cl)cc1)C(=O)c1ccccc1	94.8%
O=C1c2cccc(NCCN=Cc3ccccc3O)c2C(=O)c2c(NCCN=Cc3ccccc3O)cccc21	25.7%
c1ccc(CN=C(NCc2ccccc2)NCc2ccccc2)cc1	47.3%
COc1ccccc1-n1c(-c2ccc(O)cc2C)cn2c3c(=O)[nH]c(=O)n(C)c3nc12	86.6%
COc1ccc(-c2cnc(SCC(=O)Nc3ccc(-c4nc5ccccc5s4)cc3)n2-c2ccc(OC)cc2)cc1	101%
COc1cc(Cl)cc(-c2nn(-c3cccc(NC(=O)c4cc(C(F)(F)F)cc(C(F)(F)F)c4)c3)cc2-c2ccncc2)c1	43.5%
COc1c(O)cc2c(c1CC=C(C)C)OC(=O)c1c(cc(O)c(CC=C(C)C)c1O)O2	57.1%
O=C1/C(=C/c2cccc(Cl)c2)CCc2ccccc21	90.2%
CCNCCCn1c2c(c3ccc(F)cc3c1=O)C(=O)c1cc(OC)cnc1-2	-62.6% (active)
CCN(CC)c1ccc(N=C2C=CC(=O)C=C2NC(C)=O)cc1	100%
N#Cc1c(-c2ccccc2)cc(-c2ccccc2)n(CCC(=O)O)c1=O	46.6%
COc1ccc2nc(NC(=O)CN3CCn4c(nnc4C(F)(F)F)C3)sc2c1	88.4%
O=C1NC(=O)/C(=C\c2ccco2)S1	108%
O=C1CNc2cc(Cl)ccc2N1	113%

These compounds were tested on 786-0 renal in the same assay as above. Settings: 10 µM unless noted.

Structure (SMILES)	growth
CC(C)=CCCC(C)c1ccc(C)c2c1OCN(CC1CCNCC1)C2 (stereo not drawn)	-60.1% (active)
COc1ccc(C2CC(c3ccc4c(c3)OCO4)=NN2C=O)cc1 (stereo not drawn)	89.5%
COc1cc(-c2nc3sc4c(c3c(=O)[nH]2)CCCCCC4)cc(OC)c1OC	40.7%
O=C(C(=O)N1CCOCC1)c1cn(CCCn2cc(C(=O)C(=O)N3CCOCC3)c3ccccc32)c2ccccc12	104%
COc1ccc(/C=C2/SC(=Nc3c(C)nn(-c4ccccc4)c3N)NC2=O)cc1	40.5%
C/C(=C\CCc1ccoc1)CC/C=C(\C)CCCN1CCOCC1	69.4%
CO[C@H]1/C=C/O[C@@]2(C)Oc3c(C)c(O)c4c(O)c(c(/C=N/N5C(C)CN(Cc6ccc(C#N)cc6)CC5C)c(O)c4c3C2=O)NC(=O)/C(C)=C\C=C\[C@H](C)[C@H](O)[C@@H](C)[C@@H](O)[C@@H](C)[C@H](OC(C)=O)[C@@H]1C (stereo partly drawn)	14.1%
CCOC(=O)CNC(=O)C1(NC(=O)CNC(=O)OCc2ccccc2)CCCC1	94.9%
COc1cnc2c(c1)C(=O)c1c-2n(CCCNC(C)C)c(=O)c2cc(F)ccc12	-73% (active)
Nc1ccc2c(c1Br)Cc1ccccc1-2	107%
O=C1OC2(c3ccccc31)c1ccccc1-c1ccccc12	86.2%
CCCCCCCCN(CCO)CCCCCCCC	101%
Nc1ccc2c(c1)C(=O)c1cc(Cl)c(Cl)cc1-2	91.4%
O=C(/C=C/c1cccc(Nc2ccnc3cc(Cl)ccc23)c1)c1ccc(Cl)cc1	58%
COc1ccc(NC(=O)c2ccccc2-c2ccccc2)c(C(N)=O)c1	28.5%
CC(=O)N1N=C(c2ccc(Cl)cc2)CC1c1c(C)nn(-c2ccccc2)c1N(C)Cc1ccccc1 (stereo not drawn)	84.7%
O=C(N/N=C/c1cccc(O)c1O)c1ccccc1	22%
Clc1ccc(C2c3ccccc3-c3nccn32)c(Cl)c1 (stereo not drawn)	80.8%
OCc1n(Cc2ccc3ccccc3c2)cc[n+]1Cc1ccc2ccccc2c1	80.1%
CCOC(=O)c1cnc2c(C)cc(C)cc2c1NCCCN(C)C	29.2%

Structure (SMILES)	growth
Cc1nn(-c2ccccc2)cc1/C=C1\SC(N2CCCCC2)=NC1=O	83.6%
OCCCc1n(Cc2ccc3ccccc3c2)c2ccccc2[n+]1Cc1ccc2ccccc2c1	36%
Cc1ccccc1NC(=O)NC(CC(N)=O)c1ccc2c(c1)nc(-c1cccc(Oc3ccc(C(C)(C)C)cc3)c1)n2CCCN1CCCCC1C (stereo not drawn)	26.7%
CC[C@@H](C)/C=C(C)/C=C/C(=O)c1c(O)c(-c2ccc(O)cc2)cn(OC2CC(=O)CCC(C)OC(=O)CC2O)c1=O (stereo partly drawn)	-6.82% (active)
COc1ccc2c(c1)c(CC(=O)[Se]C)c(C)n2C(=O)c1ccc(Cl)cc1	9.49% (active)
CC(=O)/C(=C/c1ccc(Cl)cc1)C(=O)c1ccccc1	93.9%
O=C1c2cccc(NCCN=Cc3ccccc3O)c2C(=O)c2c(NCCN=Cc3ccccc3O)cccc21	36.7%
c1ccc(CN=C(NCc2ccccc2)NCc2ccccc2)cc1	73.1%
COc1ccccc1-n1c(-c2ccc(O)cc2C)cn2c3c(=O)[nH]c(=O)n(C)c3nc12	72.2%
COc1ccc(-c2cnc(SCC(=O)Nc3ccc(-c4nc5ccccc5s4)cc3)n2-c2ccc(OC)cc2)cc1	102%
COc1cc(Cl)cc(-c2nn(-c3cccc(NC(=O)c4cc(C(F)(F)F)cc(C(F)(F)F)c4)c3)cc2-c2ccncc2)c1	80.2%
COc1c(O)cc2c(c1CC=C(C)C)OC(=O)c1c(cc(O)c(CC=C(C)C)c1O)O2	19.3%
O=C1/C(=C/c2cccc(Cl)c2)CCc2ccccc21	94.8%
CCNCCCn1c2c(c3ccc(F)cc3c1=O)C(=O)c1cc(OC)cnc1-2	-38.4% (active)
CCN(CC)c1ccc(N=C2C=CC(=O)C=C2NC(C)=O)cc1	111%
N#Cc1c(-c2ccccc2)cc(-c2ccccc2)n(CCC(=O)O)c1=O	62.6%
COc1ccc2nc(NC(=O)CN3CCn4c(nnc4C(F)(F)F)C3)sc2c1	96.9%
O=C1NC(=O)/C(=C\c2ccco2)S1	99%
O=C1CNc2cc(Cl)ccc2N1	109%
